This is a sample that favours compounds with a hit; in the whole collection about 3.8% have one here.
DSG3 Ab inh – human desmoglein-3 autoantibody binding inhibition | P32926 | DSG3-coupled beads, scFv-anti-DSG3-GFP binding, flow cytometry; active compounds read low | binding (percent of control), % at 10 µM | hit rate 0.48% among 310,000 | AID 588358;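 active means binding more than 3 SD below its plate's average and above zero; inconclusive means below that plate limit but binding exactly zero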;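 further: hits lower antibody fragment binding to DSG3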
pPAFAH inh – pPAFAH (human) enzyme inhibition; hit rate 1.5% among 330,000; inhibition, % at 3.39 µM; recombinant pPAFAH, FP-rhodamine probe fluorescence polarization; Q13093;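 active means inhibition above the mean inhibition across the screen plus 3 SD, cut at about 25% in these data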;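 further: inhibitors block binding of the rhodamine activity-based probe so polarization drops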
PAFAH2 FP inh – PAFAH2 (human) inhibition. recombinant PAFAH2, FP-rhodamine activity probe, fluorescence polarization. inhibition, % at 3.39 µM. hit rate 0.99% among 340,000. AID 492956;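 active means inhibition above the mean over all tested compounds plus 3 SD, cut at about 30% in these data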;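 further: inhibitors block probe labeling of enzyme so polarization drops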
PAFAH1B2 FP inh – blocks human PAF acetylhydrolase 1b catalytic subunit 2 | recombinant PAFAH1B2, FP-rhodamine activity probe, fluorescence polarization | inhibition, % at 3.39 µM | AID 492953 | hit rate 1.2% among 340,000;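 active means inhibition above the mean of all tested compounds plus 3 SD, cut at about 24% in these data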
Target sequence (P68402 whole entry, looked up): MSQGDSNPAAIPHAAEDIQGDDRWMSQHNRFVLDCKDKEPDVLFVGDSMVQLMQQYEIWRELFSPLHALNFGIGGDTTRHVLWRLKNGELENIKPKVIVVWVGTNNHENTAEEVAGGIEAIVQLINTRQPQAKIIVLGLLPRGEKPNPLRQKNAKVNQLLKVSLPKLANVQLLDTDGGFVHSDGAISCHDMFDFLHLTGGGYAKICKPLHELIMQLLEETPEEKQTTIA
M18AAP inhibitor – PfM18AAP enzyme inhibition. recombinant PfM18AAP, H-Glu-NHMec fluorogenic cleavage. inhibition, % at 7.35 µM. hit rate 1.2% among 290,000. AID 1822;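 active means inhibition above the campaign mean inhibition over all tested compounds plus 3 SD, cut at about 28% in these data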
PAFAH1B3 inh – inhibitors of human PAFAH1B3; Q15102; recombinant PAFAH1B3, FP-rhodamine probe, fluorescence polarization; hit rate 0.28% among 340,000; inhibition, % at 3.39 µM; AID 492972;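 active means inhibition above the screen-wide average of all tested compounds plus 3 SD, cut at about 25% in these data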
Target sequence (Q15102 whole entry, looked up): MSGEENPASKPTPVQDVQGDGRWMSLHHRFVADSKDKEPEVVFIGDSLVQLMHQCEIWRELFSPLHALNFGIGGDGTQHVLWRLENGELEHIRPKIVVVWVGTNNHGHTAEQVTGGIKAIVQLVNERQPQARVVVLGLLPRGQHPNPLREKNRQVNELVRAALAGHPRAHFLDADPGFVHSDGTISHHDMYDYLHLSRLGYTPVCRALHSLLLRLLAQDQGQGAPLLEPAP
Hits are given with their value; 0 = inactive; ? = inconclusive; - = no result shown.

SMILES	DSG3 Ab inh	pPAFAH inh	PAFAH2 FP inh	PAFAH1B2 FP inh	M18AAP inhibitor	PAFAH1B3 inh
Cn1cccc1CC(=O)N/N=C\c1c2ccccc2cc2ccccc12	0	27	0	0	0	0
CCC(=NNS(=O)(=O)c1ccc(C)cc1)c1ccc(OC)c(C)c1	0	-	-	-	-	-
Cc1c(Cc2ccccc2)sc(NC(=O)C(C)(C)C)c1C(N)=O	0	0	0	0	0	0
COC(=O)c1ccc(C2C(Oc3ccccc3)C(=O)N2CCc2ccc(OC)c(OC)c2)cc1 (centres undefined)	83	0	0	0	0	0
O=S(=O)(Nc1ccc(Cl)cc1)c1ccc2c(c1)CCO2	0	31.6	0	0	0	0
CCOC(=O)c1c(N)sc2c1CCN(CCc1ccccc1)C2	0	0	0	0	29	0
Cc1ccc(S(=O)(=O)N2[C@@H](c3ccc(C(C)(C)C)cc3)C(C(=O)O)=CC[C@H]2c2ccc(C(C)C)cc2)cc1	0	0	0	83	-	0
COc1ccc(OC)c(NC(=O)COC(=O)CCC2CCCC2)c1	-	33	0	0	-	0
Cc1ccc(C(=O)N(CC(=O)NC2CCCC2)Cc2cccs2)s1	76.1	0	0	0	0	0
O=C(CN(c1ccc(Cl)cc1)S(=O)(=O)c1ccc(Cl)c([N+](=O)[O-])c1)NCCc1ccc(F)cc1	45	0	0	0	0	0
CCc1nc(N)c(C#N)c(-c2ccc(F)cc2)c1C	0	0	0	0	0	0
O=c1oc2ccc(NS(=O)(=O)c3cccc4cccnc34)cc2s1	0	0	0	0	31	0
O=C(Nc1nnc(Cc2ccccc2)s1)C1CCN(C(=O)c2ccco2)CC1	0	0	0	0	0	0
O=C1c2ccccc2C(=O)C2OC12 (centres undefined)	-	0	-	-	29	-
COCCNC(=O)c1ccc(N2CC3CC(C2)c2cccc(=O)n2C3)c(NC(=O)c2ccccc2Br)c1 (centres undefined)	0	-	-	-	-	-
N#CC1=C2SCN(Cc3ccco3)CN2C(=O)CC1c1cccc2ccccc12 (centres undefined)	-	0	0	0	29.8	0
COc1ccc(C2c3ccc(O)cc3Oc3ncn(CCN4CCOCC4)c(=N)c32)cc1OC (centres undefined)	0	0	0	0	0	0
Cc1ccc(-c2cnc(C3CC3)o2)cc1S(=O)(=O)Nc1ccccc1	0	31	0	0	0	0
Cc1ccc(C)c(N=Nc2ccc(O)c3ncccc23)c1	0	27	0	0	0	0
O=C(Nc1ccc(OCC(F)(F)C(F)F)cc1)c1ccncc1	-13	0	0	0	0	0
O=C1/C(=C/c2ccc(Br)cc2)Oc2cc(O)ccc21	0	0	0	0	0	0
COc1ccc(CC(=O)N(C)c2ccccc2)cc1S(=O)(=O)N1CCOCC1	0	-	-	-	-	-
COc1ccc([N+](=O)[O-])cc1NC(=O)C(C)OC(=O)CC1CCCC1 (centres undefined)	-	0	0	0	-	0
COc1cccc(-c2ccc3nnc(SCC(=O)Nc4ccc(NC(C)=O)cc4)n3n2)c1	0	0	0	0	-	0
O=C(CN1CCN(c2ccc(F)cc2)CC1)Nc1ccc(S(=O)(=O)N2CCOCC2)cc1	0	0	0	0	0	0
SMILES	DSG3 Ab inh	pPAFAH inh	PAFAH2 FP inh	PAFAH1B2 FP inh	M18AAP inhibitor	PAFAH1B3 inh
CC(C)(C)OC(=O)C[C@H]1C/C=C\C[C@@H](CC(=O)NCCO)C(=O)N2CCC[C@H]2COC1=O	0	0	0	0	-	0
O=C(COC(=O)c1cccc(S(=O)(=O)N2CCCC2)c1)Nc1ccc(Cl)cc1	0	-	-	-	-	-
COc1ccc(N(CC(=O)Nc2ccccc2C)S(=O)(=O)c2ccccc2[N+](=O)[O-])c(OC)c1	24	0	0	0	0	0
CN1CCN(C2=C(NS(=O)(=O)c3ccccc3)C(=O)c3ccccc3C2=O)CC1	0	0	0	0	0	0
COc1ccc(NS(=O)(=O)c2ccc(C)c(C(=O)NCc3ccccc3CN3CCCC3)c2)cc1	0	-	-	-	-	-
CC1CCCC(C)N1/N=C/c1ccc([N+](=O)[O-])cc1 (centres undefined)	0	0	0	0	0	0
CCn1cc(C(=O)N[C@@H](CCSC)C(=O)NCCCn2ccnc2)c(=O)c2cc3c(cc21)OCO3	0	0	0	0	0	0
CCOc1cc(CNc2ccc(CNc3ncn[nH]3)cc2)ccc1OCc1ccccc1	0	0	0	0	40	0

Bioassay records (PubChem BioAssay)
